From PubChem BioAssay AID624351 (Southern Research Specialized Biocontainment Screening …, 2012)
Screen size: about 2,400 compounds; about 1,400 (58%) were called active.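 How the source made its calls: active means inhibition of 30% or more at any tested dose; inconclusive means primary hits over the limit that were never retested; inactive means the rest.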 So high a share suggests a set chosen from earlier hits. Some of the results follow.

Assay: coupled detection enzyme interference, dose response, artefact control for MgcRacGAP inhibitor project, biochemical, coupled enzyme counter-screen (AID 624351);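 further: signal is the ADP detection kit reading of free GDP without any GAP enzyme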
Conditions: ADP Hunter coupled enzyme counter-screen, fluorescence, no MgcRacGAP; series mostly up to 80 µM

SMILES | IC50
COc1cc(C2NC(=O)C(C#N)=C(S)N2c2ccc(C)cc2)ccc1OC(C)C (stereo not drawn) | inactive
Cc1cc(/C=C(\C#N)C(=O)N2CCCCC2)cc(C)c1O | 56.9 µM (active)
CCc1ccc(NC(=O)CNCc2ccc(OC)c(OC)c2)cc1 | inactive
Oc1ccc(Br)cc1C=Nc1ccc2c3c(cccc13)CC2 | 79.9 µM (active)
Cc1[nH]n(-c2cccc(Cl)c2)c(=O)c1-c1ccc(Cl)cc1 | 77.2 µM (active)
Clc1nc(NCc2cccnc2)nc(N2CCOCC2)n1 | inactive
COc1ccc(/C=N/Nc2ccccn2)cc1O | 81.8 µM (active)
COc1cc(/C=N/NC(=S)Nc2cccc(S(=O)(=O)N(C)C)c2)ccc1O | 27.7 µM (active)
Cc1c(O)ccc(/C(Cc2ccc3ccccc3n2)=N\O)c1O | 76.5 µM (active)
Cn1nccc1C(=O)Nc1ccc(OC(=O)c2ccnn2C)cc1 | inactive
CN(C)c1cc(NC(=O)CN2CCCC2)c2ccccc2n1 | inactive
Oc1ccc(N2CCN(c3ccnc4cc(Cl)ccc34)CC2)cc1 | 53.3 µM (active)
CN=c1scc(C)n1/N=C/c1cc(Br)c(O)c(Br)c1 | 69.6 µM (active)
CC(C(=O)NCC(=O)Nc1ccc(F)c(F)c1F)N1CCN(c2ccc(O)cc2)CC1 (stereo not drawn) | 54.3 µM (active)
CCOc1ccccc1CN(CCc1ccc2c(c1)OCO2)Cc1ccccn1 | inactive
CCN(c1ccccc1)S(=O)(=O)c1ccc(OC)c(NC(=O)CNCCc2ccccc2)c1 | inactive
CCN(CC)c1ccc(CN2CCC(C(=O)NCc3ccc(C)cc3)CC2)cc1 | inactive
COc1ccc(OC(=O)C2CC(=O)N(c3ccc(C)cc3)C2)cc1 (stereo not drawn) | inactive
O=C(CCCC(=O)c1ccccc1)Nc1ccc(O)cc1 | 18.2 µM (active)
CCOc1cc(/C=N/NC(=O)CCn2nc(C)cc2C)ccc1O | 58.5 µM (active)
COc1cc(/C=N\NC(=O)CNC(=O)c2cccc([N+](=O)[O-])c2)ccc1O | 18.4 µM (active)
N#CC1=C(S)N(c2ccc(F)cc2)C(c2cccs2)NC1=O (stereo not drawn) | inactive
Nc1nc(N)c2[nH]c(=S)[nH]c2n1 | inactive

SMILES | IC50
Cc1cc(OCCCN2CCN(Cc3ccccc3)CC2)ccc1[N+](=O)[O-] | inactive
COc1ccc2c(-c3ccccc3)cc(N3CCOCC3)nc2c1 | inactive
Cc1cc(-c2ccccc2)nc2c(Br)c(=O)[nH]n12 | inactive
Cc1cc(-c2n[nH]c(=S)n2/N=C/c2cccs2)n[nH]1 | 78.7 µM (active)
O=C1NN(c2ccc(Br)cc2)C(=O)/C1=C\c1ccc(O)cc1O | inactive
CCN(CC)c1ccc(N=Cc2c(C)[nH]c3ccccc23)cc1 | 41.6 µM (active)
Nc1ccc(Nc2nc(-c3ccncc3)cs2)cc1 | 9.43 µM (active)
Nc1ccc(C(=O)N/N=C/c2ccc(N3CCOCC3)s2)cc1 | 19.5 µM (active)
COc1ccc(OCCOCCN2CCN(C)CC2)cc1 | inactive
CCOC(=O)c1[nH]c2ccccc2c1NC(=S)Nc1ccccc1 | 45.1 µM (active)
CC1=CC(C)(C)N(C(=O)CNC2CCCC2)c2cc(C)ccc21 | inactive
CC1=C/C(=C(/c2cc(C)c(O)c(Br)c2)c2ccccc2S(=O)(=O)O)C=C(Br)C1=O | 62.4 µM (active)
COc1cc(/C=c2\sc3n(c2=O)CCCN=3)ccc1O | 17.7 µM (active)
CCOc1cc(CNc2ccc3[nH]c(=O)[nH]c3c2)ccc1OCC(=O)NC(C)(C)C | 67.7 µM (active)
CC(C)CC(=O)N1CCN(Cc2cccc([N+](=O)[O-])c2)CC1 | inactive
CCN(CC)c1ccc(NC(=O)CN2C(=O)NC3(CCc4ccccc43)C2=O)cc1 (stereo not drawn) | 83.2 µM (active)
COc1ccc(Oc2c(-c3ccc(O)cc3O)n[nH]c2C)cc1 | 49.1 µM (active)
CCOc1cc(/C=C(\C#N)C(=O)NCC2CCCO2)ccc1O (stereo not drawn) | 49.7 µM (active)
COc1cc(CNC2CCCCC2OC)cc(OC)c1 (stereo not drawn) | inactive
C=CCc1cc(C)ccc1OCCCn1ccnc1 | inactive
COc1cc(/C=N/NC(=O)C(=O)NCC2CCCO2)ccc1O (stereo not drawn) | 31.2 µM (active)
CCCCN(C)C(=O)C1CCN(Cc2cccc(OCc3ccccc3)c2)CC1 | inactive
C=CCOc1ccc(C=NNc2ccc(S(=O)(=O)Nc3ccccc3C(=O)O)cc2[N+](=O)[O-])cc1OC | inactive

SMILES | IC50
COc1cc(/C=N/NC(=O)c2c(-c3ccccc3)noc2C)ccc1O | 50.7 µM (active)
C/C(CC(=O)Nc1ccc(N(C)C)cc1)=N\NC(=O)c1ccc([N+](=O)[O-])cc1Cl | 61.6 µM (active)
COc1cc(/C=C/C(=O)OCC(=O)NCCCc2ccccc2)ccc1O | 33.5 µM (active)
Cc1cc(NS(=O)(=O)c2ccc(Nc3nc(-c4ccc(O)cc4)cs3)cc2)no1 | 30.2 µM (active)
COc1ccc2c(c1)-c1nc(/N=C/c3ccccc3O)sc1CC2 | 32.7 µM (active)
Oc1ccc2c(ccc3[nH]cnc32)c1 | 42.6 µM (active)
O=C(CNC1CCCCCC1)Nc1ccccc1N1CCOCC1 | inactive
CC1OC(CC(=O)O)CC2=C1C(=O)c1c(O)cccc1C2=O (stereo not drawn) | inactive
CN(C)c1ccc(NC(=O)COC(=O)c2ccc3c(c2)OCO3)cc1 | 67 µM (active)
COc1ccc2c(c1)-c1nc(N)sc1CC2 | 42.2 µM (active)
N=C1/C(=C/c2ccc(Br)o2)C(=O)N=C2SC(CC(=O)N3CCCC3)=NN12 | inactive
CSc1ccc(/C=N/Nc2cccc(C(=O)O)c2)cc1 | inactive
CCCc1cc(=S)n2c([nH]c3ccccc32)c1C#N | 57.3 µM (active)
CCOc1ccccc1NC(=O)C(NCCN(C)C)c1ccccc1 (stereo not drawn) | inactive
N=C(N)c1ccc(/C=C/c2ccc(C(=N)N)cc2O)cc1 | inactive
CCOC(=O)c1ccc(S(=O)(=O)Nc2nc3cc(S(=O)(=O)NC4=NCCCCC4)ccc3s2)cc1 | inactive
COc1cc(/C=C2\SC(=S)N(NC(=O)c3ccncc3)C2=O)ccc1O | 44.1 µM (active)
Nc1ccc(N2CCN(c3ccc(F)cc3)CC2)cc1 | 19.9 µM (active)
O=c1c(O)c(-c2ccc(O)cc2)oc2cc(O)cc(O)c12 | 34.5 µM (active)
CC(/C=C/c1ccc(O)cc1)=N/O | 11.8 µM (active)
CCCN1C(=O)/C(=C/c2cc(C)n(C)c2C)SC1=Nc1ccc(OCC)cc1 | inactive
Cc1ccc(C2=NOC(=O)/C2=C\c2ccc(C)o2)cc1 | inactive
COc1cc(Br)c(CNc2cc(C)ccc2C)cc1OC | inactive

SMILES | IC50
Cc1ccc(Nc2c(-c3ccco3)nc3ccccn23)cc1 | inactive
CCC(=O)c1ccccc1OCCN1CCN(CC)CC1 | inactive
Cc1ccc(C2=NN=C(NC(=O)CSc3nncn3C)SC2)cc1 | inactive
Cn1c(-c2cccc([N+](=O)[O-])c2)cnc1NCc1cccc([N+](=O)[O-])c1 | inactive
CC1CC(C)(C)N(C(=O)CN2CCN(C)CC2)c2ccccc21 (stereo not drawn) | inactive
O=C(CNC(=O)c1ccccc1Br)N/N=C/c1ccc(O)cc1 | 54.3 µM (active)
O=S(=O)(c1ccc2ccccc2c1)N1CCN(C2CCN(Cc3ccccc3)CC2)CC1 | inactive
COc1ccc(NCc2cccnc2)cc1 | 54.6 µM (active)
c1coc(CSSCc2ccco2)c1 | inactive
O=S1(=O)N=C(Nc2ccc(O)cc2)c2ccccc21 | 29.2 µM (active)
O=c1oc2ccccc2c2c1C(c1ccc(Cl)cc1)Nc1ccc3ccccc3c1-2 (stereo not drawn) | inactive
CN(c1ccccc1)c1ccc(/C=C/[N+](=O)[O-])cc1 | inactive
Cc1cccc(CN2CCN(Cc3ccco3)CC2)c1 | inactive
COc1cc(/C=C/C(=O)OCC(=O)Nc2ccc3c(c2)OCO3)ccc1O | 42.1 µM (active)
CSc1nc(/C=C2\C=Nc3ccccc32)c(O)n1C | 45.4 µM (active)
Nc1sc(-c2ccccc2)c(Cc2ccccc2)c1C(=O)O | 70.5 µM (active)
COc1ccc2[nH]c3c(N4CCC(O)(c5cccc(C(F)(F)F)c5)CC4)ncnc3c2c1 | inactive
CC(C)(C)CC(C)(C)NCC(=O)Nc1c2c(nc3ccccc13)CCC2 | inactive
c1ccc(CC2CCN(Cc3ccccn3)CC2)cc1 | inactive
O=C(N/N=C/c1ccc(F)cc1)c1cc(-c2ccco2)nc2ccccc12 | inactive
N#Cc1ccccc1OCCCN1CCC(Cc2ccccc2)CC1 | inactive
COc1ccc2cc(CNCCOCCOCCNCc3ccc4cc(OC)ccc4c3)ccc2c1 | inactive
O=C1CCN(c2ccccc2)N1 | inactive

SMILES | IC50
C=CCc1cc(Cl)ccc1OCCNCCN1CCOCC1 | inactive
COC(=O)c1[nH]c2cc(OC)c(OC)cc2c1NC(=O)Oc1ccccc1 | 19.5 µM (active)
N#Cc1c(Nc2ccc(Cl)cc2)s[nH]c1=O | inactive
CN1CC(=O)N(CC(=O)Nc2ccc(N(C)C)cc2)c2ccccc2C1=O | 58.4 µM (active)
COc1cc(/C=N/NC(=O)CNC(=O)c2cccs2)ccc1O | 38.4 µM (active)
C=C1c2cccc(O)c2C(O)=C2C(=O)[C@]3(O)C(O)=C(C(N)=O)C(=O)[C@@H](N(C)C)[C@@H]3[C@@H](O)[C@H]12 | inactive
COc1ccccc1-c1cn[nH]c1-c1ccc(O)cc1O | 51.4 µM (active)
O=C(/C=C\c1ccco1)c1ccc(NC(=O)c2ccco2)cc1 | inactive
CC(C)(C)N(Cc1ccc2c(c1)OCO2)C(=O)/C=C\S(=O)c1ccccc1 (stereo not drawn) | inactive
CCOc1cc(CNc2ccc(N3CCOCC3)cc2)cc(Br)c1OCC | 16.9 µM (active)
Brc1ccc(OCCCN2CCOCC2)cc1 | inactive
COc1ccc(OC)c(CN2CCSCC2)c1 | inactive
COc1ccc(OCCn2ccnc2C)cc1 | inactive
COc1cc(/C=N/NC(=O)c2[nH]nc3c2CCc2ccccc2-3)ccc1O | 56.5 µM (active)
O=C1/C(=C/c2ccc(O)c(O)c2)Oc2cc(O)ccc21 | 28.2 µM (active)
COc1cc(OC)c(C(=O)Nc2ccc(N(C)C)cc2)cc1OC | 27.2 µM (active)
O=C1NC2c3c(I)sc(I)c3C(=O)C2O1 (stereo not drawn) | inactive
COc1ccc(Nc2ccc3ccccc3c2)cc1 | 66.9 µM (active)
Cc1c(NC(=O)CN2CC(C)OC(C)C2)c(=O)n(-c2ccccc2)n1C (stereo not drawn) | inactive
C[C@H]1CCC/C=C/[C@@H]2C[C@H](O)C[C@H]2[C@H](O)[C@H](S(=O)c2ccc(O)cc2)CC(=O)O1 (stereo partly drawn) | inactive
O=C1NN(c2ccccc2)C(=O)C1=Cc1ccccc1O | inactive
